This passage reports RUNX1 binding intensity and TF binding intensity results from the supplement of paper PMC10681739.
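For RUNX1 binding intensity (PBM fluorescence), RUNX1 alone in this document: Full-length recombinant human RUNX1 bound to double-stranded 36-bp genomic probes on a high-density microarray, scored as Alexa488 fluorescence per spot via anti-RUNX1 antibody, median of four replicate spots.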

In the first assay the target is RUNX1 (UniProt Q01196). Nature of the assay: RUNX1 binding intensity (PBM fluorescence), RUNX1 alone (arbitrary fluorescence units); higher = stronger binding. The following applies: RUNX1 concentration 2 nM; ETS1 concentration 0 nM. The method, then: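 Cooperative gcPBM on 36-bp genomic probes with neighbouring ETS1 and RUNX1 sites. Recombinant human RUNX1 (2 nM) was incubated alone or with ETS1 (25 nM) and detected with anti-RUNX1 antibody plus Alexa488 secondary. Values are medians over 4 replicate spots; the RUNX1+ETS1 data were normalised to the RUNX1-only data. The probes sit in constant array flanks that are not printed.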
Sequence of RUNX1 (Q01196 whole entry): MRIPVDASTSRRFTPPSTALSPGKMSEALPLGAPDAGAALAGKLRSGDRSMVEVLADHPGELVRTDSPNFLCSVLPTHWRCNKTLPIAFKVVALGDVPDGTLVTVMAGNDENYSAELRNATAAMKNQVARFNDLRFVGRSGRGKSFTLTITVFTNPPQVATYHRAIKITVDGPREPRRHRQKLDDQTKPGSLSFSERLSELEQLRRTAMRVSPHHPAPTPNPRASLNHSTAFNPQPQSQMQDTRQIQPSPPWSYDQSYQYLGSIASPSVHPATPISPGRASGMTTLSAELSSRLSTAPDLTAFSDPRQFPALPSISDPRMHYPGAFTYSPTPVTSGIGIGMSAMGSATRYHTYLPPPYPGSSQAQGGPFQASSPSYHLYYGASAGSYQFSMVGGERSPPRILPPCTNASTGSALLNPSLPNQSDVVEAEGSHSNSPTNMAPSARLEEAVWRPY
As for AGAAAAGGAAATGGTGGGCTGCACACCACAGCTCAC, the RUNX1 binding intensity turned out to be 728. For CGGCTAGGAAATAAAGAGCCTTCTCTCCGCGGTAGG, the RUNX1 binding intensity was determined as 2270. CAGTGGCAGGAAGAGGTCAGAAACCACTCGTGGTGG came in with an RUNX1 binding intensity of 816. In the case of CTAGCCAGGAAGATAAAGAAGAAACCACCAAAGAGA, the RUNX1 binding intensity stood at 870. Same read-out and setting: to CCCATTTCCGAGAGTGGCAGGGCTGGGCGCGGTGGG belongs 978; to ATAGACCCAGCCCGTCCGGTAACCGCGCTCCTCGAT, 836. Still for that read-out and setting: to GAGGGAGCAGTTCCGGGTGCGGTGCGCGCCAGGGGC belongs 1650; to GGGCATGGTGGCTTCCGACCGCGGGGACCCCGAGAG, 738; to CTTCTTCCTGCTGAGACTGATACAGCCCGCAAAGCT, 994. Still for that read-out and setting: with CCAGCGGAAAGCCGGTCAGGGGGAACCGCGGCGGGG the figure was 893; with AGCTTCCGAGTCTGTTGTGGAGTGGGAACCGCGACT, 724.

Another assay concerns the target RUNX1 (UniProt Q01196). Briefly: TF binding intensity (PBM fluorescence), negative control probe (arbitrary fluorescence units); higher = stronger binding.
Details: not given
How it is done:
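gcPBM negative-control 36-bp genomic probes lacking TF binding sites. Each was incubated with recombinant human ETS1 or RUNX1 alone and detected by antibody fluorescence. Values are medians over replicate spots (4 spots for the ETS1-RUNX1 arrays, 3 for the ETS1-ETS1 array). The probes sit in constant array flanks that are not printed.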
Turning to “TCGGCGGCGGAGCACCGGAAGTTCTGCAGCACTGGC (protein concentration 2 nM)”, the TF binding intensity is 880. The same measure, in the same setting: to “CGAGCTTAGAAGGCGCTTCCGATGGGCGGAGTTTAG (protein concentration 2 nM)” belongs 742; to “TGGGCGGGGAGAGGACGGAAGGAGTAGGCTTCGGGA (protein concentration 2 nM)”, 1020.

“ATTCCATTCCAATCCTTTCCGCTCGGCTAAATTCCT (protein concentration 2 nM)” displayed a TF binding intensity of 1450. On the same count and under the same terms, to “TATCACTTCTGGCGAAGGAAATGGAAGAATCTATGG (protein concentration 2 nM)” belongs 1010. On the same count and under the same terms, with “ACGCTGCGCATGCGCCGGAAGTTGCAGCCGTGAAGC (protein concentration 2 nM)” the figure was 811. Same read-out and setting: to “GTCCAGGCAAGAAACAGGAAGTGTGTCATGCACAGA (protein concentration 2 nM)” belongs 870. For “CTTCTGTCTCCAAAACGGAAATAATAACTTGAGATT (protein concentration 2 nM)”, the TF binding intensity came out at 989.

In turn, “AATTCTGGGGAGCGAAGGAAATTGGCTTTCGAGGCG (protein concentration 2 nM)” registered a TF binding intensity of 1200.

Regarding “TGAAAAAGGGGAGGGCGGAAGTGACGAGCCGTAGCC (protein concentration 2 nM)”, the TF binding intensity came out at 891.

Consider “CGTCGCCCGGTCCCGGTTCCGGTCCGCGCTCCGGTC (protein concentration 2 nM)”, for which the TF binding intensity was 910. Same read-out and setting: with “TCTCCGCGCATTTTATTTCCGGTTCTGAGGACGCCG (protein concentration 2 nM)” the figure was 1040; with “TCTGGACGATGCAGTTTTCCGGTATACGCGACGCTA (protein concentration 2 nM)”, 727. The same measure, in the same setting: with “CCTTTTTCGCCTCCTTTTCCTGCCCCAAGACTAGAG (protein concentration 2 nM)” the figure was 1290; with “CAACGTTCTTCTGTTCTTCCGTCTGTCGACCGAACT (protein concentration 2 nM)”, 945; with “CTCACCAGTCACCCCAGGAAACTCTGCCCCTTTACA (protein concentration 2 nM)”, 950.

On to “ACAGTTGCTCCGTCTCTTCCTGTGTCTGGCTTTATT (protein concentration 2 nM)”, for which the TF binding intensity was found to be 876. Still for that read-out and setting: with “CCCTGCAGCGCGTCCTTTCCGGCCCGCCCCATGCAC (protein concentration 2 nM)” the figure was 922; with “CTCCCTTGCTCACAACTTCCTCTTGCTGTCTGCTTC (protein concentration 2 nM)”, 1170; with “CTCAGCGGCCGAACCCGGAAGTTCGGGGCCGAGTTC (protein concentration 2 nM)”, 901. In turn, “ACTACCCTCCGCCCTCTTCCGCCGCCGCCGCCGCCT (protein concentration 2 nM)” registered a TF binding intensity of 1200.

As to “GTTCCAGAAACGTCACATCCGGCGCCCGCTCCGCCC (protein concentration 2 nM)”, the TF binding intensity is 890. Same read-out and setting: to “GGGAGAGATGGGGCGCGGAAGGAACGAGGCGGGACG (protein concentration 2 nM)” belongs 1350; to “GGTGTCAAAGCCGAGCGGAAGCGGGGCTGGAATTGG (protein concentration 2 nM)”, 891.

As to “GGTCCCAGGAGAGGGGTTCCGGGGTGAAAGAGTGAG (protein concentration 2 nM)”, the TF binding intensity is 1060. As for “CAGGCTCGACACGGGCGGAACAAACGGGCTCCACTA (protein concentration 2 nM)”, the TF binding intensity stood at 769. “GCCTCACAAAAGAACAGGATGTTGTTGATTTGTCAC (protein concentration 2 nM)” gave a TF binding intensity of 828. Regarding “TCTGAAGGAGCCGGGCGGAAAGAAGCCGAGGCGCGC (protein concentration 2 nM)”, the TF binding intensity is 798. The same measure, in the same setting: to “GCACACAAGGCAGTGTTTCCGGGACAGAGGGTGGGC (protein concentration 2 nM)” belongs 937.
